From PubChem BioAssay

Molecular target: Albumin (Bos taurus) (UniProt P02769)
Assay: compounds binding labelled BSA control protein – biochemical, small-molecule microarray, Alexa647 label, 635/667 nm fluorescence, artefact control for SMM control protein annotation, profiling panel (AID 1118);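 further: score merges 667 nm emission intensity and signal-to-noise per printed compound spot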
Details: BSA-A647 binding, fluorescence 635 nm, higher = more signal

Chain of Albumin (Bos taurus) (P02769 whole entry, looked up): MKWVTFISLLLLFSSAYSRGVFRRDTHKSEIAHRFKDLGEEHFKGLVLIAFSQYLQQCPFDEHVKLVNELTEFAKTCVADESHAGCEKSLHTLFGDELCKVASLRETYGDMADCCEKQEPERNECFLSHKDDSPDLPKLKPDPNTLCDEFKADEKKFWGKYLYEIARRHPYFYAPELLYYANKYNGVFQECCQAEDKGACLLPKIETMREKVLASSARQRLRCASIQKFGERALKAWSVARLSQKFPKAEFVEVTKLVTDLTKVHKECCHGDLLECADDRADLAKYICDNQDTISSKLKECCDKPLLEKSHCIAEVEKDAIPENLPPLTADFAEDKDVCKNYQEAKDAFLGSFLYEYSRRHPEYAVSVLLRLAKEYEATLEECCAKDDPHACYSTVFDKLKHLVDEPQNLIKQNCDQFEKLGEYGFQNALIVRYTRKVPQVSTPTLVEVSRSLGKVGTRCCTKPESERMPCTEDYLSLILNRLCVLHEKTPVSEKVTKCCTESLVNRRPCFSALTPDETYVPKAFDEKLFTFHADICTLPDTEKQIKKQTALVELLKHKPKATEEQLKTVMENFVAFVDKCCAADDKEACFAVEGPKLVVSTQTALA

Row | Structure (SMILES) | composite z-score
1 | COc1ccc(C(=O)Nc2cccc(CN3C(=O)[C@]4(O[C@H](CCn5cc(CCO)nn5)[C@@H]([Si](C)(C)c5ccc(OC)cc5)[C@@H]4C)c4ccccc43)c2)cc1 | 0.196
2 | C=C[C@H](C)[C@@H](OC(=O)Nc1ccc(SC)cc1)c1ccc(O)c2ccccc12 | 0.0219
3 | COCCOC(=O)N1C(=O)[C@@]2(c3cc(C#CC4(O)CCCCCC4)ccc31)[C@H](C(=O)Nc1nc3ccccc3s1)[C@H]1C(=O)O[C@H](c3ccccc3)[C@H](c3ccccc3)N1[C@@H]2c1ccccc1OCCO | 0.306
4 | C=CCC(OC(C)=O)[C@@H]1[C@@H](N(Cc2ccc(-c3ccccc3)cc2)C(=O)Cc2ccc(F)cc2)c2cc(OCCCO)ccc2N1C(=O)c1ccc2ccccc2c1 (some centres undefined) | -0.153
5 | CN(C)CCCC[C@@H]1NC(=O)[C@H]2C[C@@H](C(=O)NCCCCCN)[C@@H](c3cccc(OCCO)c3)N2C1=O | 0.878
6 | C=CC[C@]1(C(=O)NCc2ccccc2)N=C(c2ccc(OCCCO)cc2)O[C@H]1c1ccccc1CN=[N+]=[N-] | 0.183
7 | O=C(CS)NCCCCCNC(=O)[C@@H]1C[C@@H]2C(=O)NCC(=O)N2[C@@H]1c1ccc(O)cc1 | -0.911
8 | C=CCC(OC(C)=O)[C@@H]1[C@@H](N(Cc2ccc(-c3cccc(C(F)(F)F)c3)o2)C(=O)c2cccc3ccccc23)c2cc(OCCCO)ccc2N1C(=O)Cc1ccc2ccccc2c1 (some centres undefined) | 0.426
9 | C=CCC(OC(C)=O)[C@@H]1[C@@H](N(Cc2ccc(-c3cccc(C(F)(F)F)c3)o2)C(=O)Cc2ccc(OC)cc2)c2cc(OCCCO)ccc2N1C(=O)c1ccc2ccccc2c1 (some centres undefined) | 0.268
10 | CC(C)CN1C(=O)[C@@]2(c3ccc([N+](=O)[O-])cc3)CC(=O)N(C3CCCCC3)[C@@H]2c2ccc(CO)cc21 | -0.124
11 | O=C1C2C=CC(C(O)C=Cc3ccc([N+](=O)[O-])cc3)N(n3cnnc3)C2C(=O)N1Cc1ccccc1 (centres undefined) | 0.235
12 | O=C1O[C@H](c2ccccc2)[C@H](c2ccccc2)N2[C@H]1[C@@H](C(=O)NC[C@H](O)c1ccccc1)[C@]1(C(=O)Nc3ccc(C#CC4=CCCCC4)cc31)[C@H]2c1ccccc1OCCO | 0.395
13 | O=C1NC(=O)C2C1C=CC(C(O)c1ccc(I)cc1)N2Nc1ccc(Cl)cc1Cl (centres undefined) | 0.99
14 | CC(C)CCC[C@@H](C)[C@H]1CC[C@@]2(C)C3=C(CC[C@]12C)[C@@]1(C)CC[C@H](OC(=O)c2ccc(C(F)(F)F)nc2)C(C)(C)C1CC3 (some centres undefined) | 0.326
15 | CC(C)(C)OC(=O)CC[C@]1(C(=O)NCCN2CCOCC2)COC(c2ccc(OCCCO)cc2)=N1 | 0.735
16 | CN1C(=O)C2C=CC(C(O)c3ccccc3)N(N3CCCCC3)C2C1=O (centres undefined) | 0.988
17 | CC[C@@H]1C=C(C(=O)O)[C@H](c2cccc3ccccc23)N1S(=O)(=O)c1ccc(C)cc1 | 0.8
18 | C=CCNC(=O)[C@H]1[C@@H]2C(=O)O[C@@H](c3ccccc3)[C@@H](c3ccccc3)N2[C@@H](c2ccc(OCCO)cc2)[C@]12C(=O)Nc1ccc(C#CCC(C(=O)OC)C(=O)OC)cc12 | 0.629
19 | C=CCN1Cc2ccccc2[C@@H]2OC(c3ccc(OCCCO)cc3)=N[C@]2(CCS(=O)(=O)c2ccccc2)C1=O | -0.292
20 | C[N+](C)(C)CCCC[C@@H]1NC(=O)[C@H]2C[C@@H](C(=O)NCCCCCCNC(=O)CS)[C@@H](c3ccc(O)cc3)N2C1=O | 0.329
21 | CC(=O)Nc1cc(Br)ccc1C(=O)NCc1ccccc1 | 0.744
22 | O=C1C2C=CC(C(O)c3ccc4c(c3)OCO4)N(Nc3ccc([N+](=O)[O-])cc3)C2C(=O)N1c1ccccc1 (centres undefined) | 0.854
23 | COc1ccc(C(O)C2C=CC3C(=O)N(C)C(=O)C3N2N(c2ccccc2)c2ccccc2)c2ccccc12 (centres undefined) | -0.111
24 | COc1cc2c(cc1O)C=[N+](Cc1cc3c(cc1Br)OCO3)CC2 | -0.71
